Bioassay records: PubChem, The Scripps Research Institute Molecular Screening Center
A selection: hits, their analogues and other compounds. The true share with any hit is near 3.5%.
FBW7 act: activators of human E3 ligase FBW7. Q969H0. AlphaScreen FBW7–phospho-cyclin E peptide binding, activator screen. normalized activity (activation), % at 26.1 µM. 650,000 tested, 0.13% active; in the data active = normalized activity above about 1.9%;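 also: purified mutant Fbw7 with reduced substrate affinity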
TEAD-YAP block: TEAD-YAP interaction inhibition; 640,000 tested, 1.4% active; HEK-TIYL cells, TEAD-Gal4/YAP UAS-luciferase luminescence; inhibition, % at 9.12 µM; AID 1259422; in the data active = inhibition above about 32%;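 also: 0% = median of test compound wells and 100% = reference inhibitor wells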
GPR151 ag: human GPR151 activation | PathHunter beta-arrestin GPR151 cells, luminescence | activation, % at 11.2 µM | 650,000 tested, 1% active; in the data active = activation above about 4.9%;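 also: 0% = median of compound wells and 100% = cells with positive control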
MITF primary: inhibitors of human MITF | O75030 | AlphaScreen MITF homodimerization, bead proximity signal | inhibition, % at 2.6 µM | 650,000 tested, 0.91% active | AID 1259374; in the data active = inhibition above about 50%;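 also: 0% = vehicle wells with protein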
Target sequence (O75030 whole entry, looked up): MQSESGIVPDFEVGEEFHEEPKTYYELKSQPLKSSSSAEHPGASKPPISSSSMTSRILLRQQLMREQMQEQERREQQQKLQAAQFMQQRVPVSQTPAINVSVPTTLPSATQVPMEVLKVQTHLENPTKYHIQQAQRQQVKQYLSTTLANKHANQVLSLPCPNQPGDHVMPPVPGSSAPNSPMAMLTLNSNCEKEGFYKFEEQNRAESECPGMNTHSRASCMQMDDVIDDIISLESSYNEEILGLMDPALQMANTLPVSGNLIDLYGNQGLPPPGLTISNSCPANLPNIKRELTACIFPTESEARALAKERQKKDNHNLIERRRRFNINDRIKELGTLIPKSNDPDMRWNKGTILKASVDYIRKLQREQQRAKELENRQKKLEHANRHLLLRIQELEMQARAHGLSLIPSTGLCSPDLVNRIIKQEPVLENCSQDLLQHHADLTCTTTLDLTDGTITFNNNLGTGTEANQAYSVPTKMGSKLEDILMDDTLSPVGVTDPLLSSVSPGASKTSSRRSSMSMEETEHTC
The depositor's hits bear a star.

Results for O=C(/C=C/c1ccc(O)c(O)c1)c1ccc(O[C@@H]2O[C@H](CO)[C@@H](O)[C@H](O)[C@H]2O)c(O)c1O ?
FBW7 act: 0; TEAD-YAP block: 2; GPR151 ag: 3; MITF primary: 56*

What do the screens show for `NC(=O)c1cc(NC(=O)c2cccc([N+](=O)[O-])c2)ccc1Cl`?
FBW7 act: 0; TEAD-YAP block: 4; GPR151 ag: 0; MITF primary: -9

What do the screens show for `Clc1ccc(-c2nc(-c3ccccn3)no2)c(Cl)c1`?
FBW7 act: 0; TEAD-YAP block: 98*; GPR151 ag: -11; MITF primary: 8

How did Cc1cc(C)c2c(N)c(C(=O)Nc3ccccc3)sc2n1 do in these assays?
FBW7 act: 0; TEAD-YAP block: -11; GPR151 ag: 0; MITF primary: -10

Results for CC(NC(=O)CN1CCN(c2cccc(Cl)c2)CC1)c1ccccc1 (stereo not given) ?
FBW7 act: 0; TEAD-YAP block: 2; GPR151 ag: 0; MITF primary: 0
